“And” between values parts separate entries of the source, which are not always exact repeats. Equal entries are not always repeated. Records with an inconclusive call do not appear. The source made the active and inactive calls. Unless noted, the call rests on the fitted dose curve; in most records, active means well fitted curve in the direction sought with a large enough effect; inconclusive means small, poorly fitted or top-dose-only effect, or another doubt; inactive means no such curve, though single readings can be large; an effect the other way counts as inactive or inconclusive.
Assays:
[1] = molecular target: Glucocorticoid receptor (Homo sapiens) (UniProt P04150); test: GR-GFP Redistribution (AID 450;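 active means compounds whose dose series gives a full or clear partial fitted curve of increased nuclear translocation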; further: potency means the concentration at half of the fitted maximal effect); details: U2OS GR-GFP nuclear translocation, laser cytometry, 2 h
Chain of Glucocorticoid receptor (Homo sapiens) (P04150 whole entry, looked up, the tested form may be a part): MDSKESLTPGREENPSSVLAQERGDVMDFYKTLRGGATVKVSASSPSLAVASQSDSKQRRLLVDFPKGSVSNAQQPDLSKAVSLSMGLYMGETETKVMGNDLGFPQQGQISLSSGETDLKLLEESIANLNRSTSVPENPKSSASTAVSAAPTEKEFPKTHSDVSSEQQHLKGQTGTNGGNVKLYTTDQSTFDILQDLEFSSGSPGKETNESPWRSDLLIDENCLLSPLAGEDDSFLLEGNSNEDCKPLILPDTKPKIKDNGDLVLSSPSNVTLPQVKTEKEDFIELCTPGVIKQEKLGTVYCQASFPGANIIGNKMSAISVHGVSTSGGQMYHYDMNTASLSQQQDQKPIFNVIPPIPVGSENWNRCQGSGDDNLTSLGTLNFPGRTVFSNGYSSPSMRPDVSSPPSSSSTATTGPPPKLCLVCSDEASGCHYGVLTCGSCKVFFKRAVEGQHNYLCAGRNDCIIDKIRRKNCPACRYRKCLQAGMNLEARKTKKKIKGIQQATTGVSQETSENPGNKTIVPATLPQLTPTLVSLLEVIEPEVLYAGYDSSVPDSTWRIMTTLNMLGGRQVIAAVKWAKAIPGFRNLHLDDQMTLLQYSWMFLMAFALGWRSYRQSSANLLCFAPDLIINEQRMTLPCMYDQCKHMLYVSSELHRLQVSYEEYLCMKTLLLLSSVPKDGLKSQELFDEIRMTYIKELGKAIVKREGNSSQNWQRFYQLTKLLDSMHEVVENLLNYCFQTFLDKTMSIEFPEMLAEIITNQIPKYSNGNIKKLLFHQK

[2] = molecular target: Glucocorticoid receptor (Homo sapiens) (UniProt P04150); test: GR-EFC Redistribution (AID 451; calls by dose curve; further: potency means the concentration at half of the fitted maximal effect); details: CHO-K1 GR-EFC translocation, beta-gal luminescence, 2 h
In short: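 CHO-K1 cells stably expressing nuclear-localized β-gal enzyme acceptor and GR fused C-terminally to the enzyme donor fragment; ligand-driven nuclear translocation restores β-gal by complementation. Compounds titrated up to 46 uM final, 2 h at 37 °C; luminescence read.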

[3] = molecular target: 3',5'-cyclic-AMP phosphodiesterase 4B (Homo sapiens) (UniProt Q07343); test: qHTS Assay for Inhibitors of PDE-IV (AID 607; active means well fitted activation curve with a large enough effect in the main read-out, with a control signal flat, not every such curve was filed as active; further: % of control where 0% means no effect)
Chain of 3',5'-cyclic-AMP phosphodiesterase 4B (Homo sapiens) (Q07343 whole entry, looked up): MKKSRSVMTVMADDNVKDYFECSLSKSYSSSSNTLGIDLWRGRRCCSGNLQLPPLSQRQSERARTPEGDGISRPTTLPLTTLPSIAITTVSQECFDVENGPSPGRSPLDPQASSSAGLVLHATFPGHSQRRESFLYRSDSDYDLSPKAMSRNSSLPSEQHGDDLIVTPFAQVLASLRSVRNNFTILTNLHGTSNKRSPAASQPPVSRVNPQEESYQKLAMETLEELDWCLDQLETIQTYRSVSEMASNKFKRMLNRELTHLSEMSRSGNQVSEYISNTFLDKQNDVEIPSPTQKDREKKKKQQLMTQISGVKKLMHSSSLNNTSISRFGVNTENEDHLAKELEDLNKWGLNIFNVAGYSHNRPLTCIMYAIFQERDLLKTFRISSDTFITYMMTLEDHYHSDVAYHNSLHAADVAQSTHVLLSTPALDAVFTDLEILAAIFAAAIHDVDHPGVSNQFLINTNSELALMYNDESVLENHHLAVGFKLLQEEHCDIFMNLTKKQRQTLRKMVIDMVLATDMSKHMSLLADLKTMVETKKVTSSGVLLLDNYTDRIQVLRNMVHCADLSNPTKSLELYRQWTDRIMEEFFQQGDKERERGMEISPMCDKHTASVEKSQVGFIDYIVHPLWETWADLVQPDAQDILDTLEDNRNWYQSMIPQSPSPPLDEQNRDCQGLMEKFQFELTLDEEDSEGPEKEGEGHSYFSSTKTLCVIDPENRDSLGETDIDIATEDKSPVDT
In short: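 Cell-based read-out of cAMP via a modified cyclic nucleotide-gated channel and membrane potential dye (535/590 nm) in HEK293 cells expressing PDE4 endogenously. Compounds tested up to 22.9 uM final; 100 uM RO 20-1724 reference.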

[4] = molecular target: Cytochrome P450 2D6 (Homo sapiens) (UniProt P10635); test: qHTS Assay for Inhibitors and Substrates of Cytochrome P450 2D6 (AID 891); further: potency means the concentration at half of the fitted maximal effect; nearly all actives have a fitted effect of over 60% in size
Chain of Cytochrome P450 2D6 (Homo sapiens) (P10635 whole entry, looked up): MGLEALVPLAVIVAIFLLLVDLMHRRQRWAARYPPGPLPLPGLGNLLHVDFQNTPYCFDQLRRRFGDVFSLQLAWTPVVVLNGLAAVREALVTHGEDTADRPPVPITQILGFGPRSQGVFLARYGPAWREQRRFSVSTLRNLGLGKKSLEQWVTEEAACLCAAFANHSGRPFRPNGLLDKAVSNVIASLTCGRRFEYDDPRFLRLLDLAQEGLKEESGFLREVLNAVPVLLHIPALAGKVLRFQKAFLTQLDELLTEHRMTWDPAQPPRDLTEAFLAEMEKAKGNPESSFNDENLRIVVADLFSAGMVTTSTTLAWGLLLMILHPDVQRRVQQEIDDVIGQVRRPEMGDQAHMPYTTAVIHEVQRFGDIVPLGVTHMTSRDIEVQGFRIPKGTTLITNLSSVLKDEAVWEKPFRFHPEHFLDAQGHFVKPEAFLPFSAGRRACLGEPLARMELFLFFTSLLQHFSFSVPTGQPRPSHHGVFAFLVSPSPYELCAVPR
In short: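 Human CYP2D6 (5 nM) with 30 uM Luciferin-ME EGE (at Km) in 100 mM KPO4, compound preincubated 10 min, then NADPH regeneration system for 60 min at room temperature. Luciferin read by luminescence; normalized to 1.43 uM quinidine.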

[5] = molecular target: Cytochrome P450 2C19 (Homo sapiens) (UniProt P33261); test: qHTS Assay for Inhibitors and Substrates of Cytochrome P450 2C19 (AID 899); further: potency means the concentration at half of the fitted maximal effect; nearly all actives have a fitted effect of over 60% in size
In short: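 Human CYP2C19 (5nM) with Luciferin-H EGE at 10uM (its KM) in 50mM KPO4 was preincubated with compound for 10 min at 37C. NADPH regeneration started a 60 min 37C reaction. Luciferin was read by luminescence, normalized to 57uM ketoconazole.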

[6] = qHTS Assay for Lipid Storage Modulators (AID 1519; calls by dose curve); details: Drosophila S3 cells, BODIPY lipid droplet/cell ratio, laser cytometry, cells loaded with oleic acid
In short: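 Cells seeded at 5,000 per well were treated with compounds over a concentration series and loaded with oleic acid (400 uM, as added). Lipid droplet fluorescence (488 nm excitation, 500-530 nm channel) was read by laser-scanning cytometry and normalized to 20 uM Triacsin C.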

[7] = molecular target: DNA dC->dU-editing enzyme APOBEC-3G (Homo sapiens) (UniProt Q9HC16); test: qHTS for inhibitors of Vif-A3G interactions: Validation (AID 588379); further: 0% is about no effect
Chain of DNA dC->dU-editing enzyme APOBEC-3G (Homo sapiens) (Q9HC16 whole entry, looked up): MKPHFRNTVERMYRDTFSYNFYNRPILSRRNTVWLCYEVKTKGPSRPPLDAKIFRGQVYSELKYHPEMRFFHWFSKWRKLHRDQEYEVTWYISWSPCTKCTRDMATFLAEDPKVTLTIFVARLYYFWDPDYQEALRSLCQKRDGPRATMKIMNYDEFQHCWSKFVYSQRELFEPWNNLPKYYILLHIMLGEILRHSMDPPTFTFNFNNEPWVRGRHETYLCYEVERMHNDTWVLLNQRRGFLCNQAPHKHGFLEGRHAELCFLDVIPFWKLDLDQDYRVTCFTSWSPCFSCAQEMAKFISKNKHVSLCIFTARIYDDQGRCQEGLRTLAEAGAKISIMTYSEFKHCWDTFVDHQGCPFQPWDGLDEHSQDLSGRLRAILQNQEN
In short: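 HeLa cells stably expressing Vif and A3G-eYFP, 700 cells/well, incubated overnight at 37 deg C, then exposed to compound overnight at 37 deg C. Inhibition of Vif-mediated degradation read as increased yellow fluorescence (Ex 488/Em 500-530) by laser-scanning cytometry.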

[8] = system: Zika virus NS2B-NS3 protease; test: Primary screen GU AMC qHTS for Zika virus inhibitors (AID 1347154);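 further: 0% = no-inhibitor control and -100% = no-enzyme control; nearly all actives have a fitted effect of over 70% in size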
In short: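 Unlinked Zika NS2B hydrophilic domain/NS3 protease domain noncovalent complex (25 nM final) in 10 mM Tris-HCl pH 8.0, 0.01% Tween 20, with AMC peptide substrate. Fluorescence (ex 340, em 450 nm) change over 15 min, room temperature; percent inhibition fitted to 4-parameter Hill equation.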

[9] = molecular target: Cytochrome P450 1A2 (Homo sapiens) (UniProt P05177); test: p450-cyp1a2 (AID 410; calls by dose curve; further: potency means the concentration at half of the fitted maximal effect;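 on activity change, negative = inhibition: -100% = full effect of reference inhibitor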)
Chain of Cytochrome P450 1A2 (Homo sapiens) (P05177 whole entry, looked up): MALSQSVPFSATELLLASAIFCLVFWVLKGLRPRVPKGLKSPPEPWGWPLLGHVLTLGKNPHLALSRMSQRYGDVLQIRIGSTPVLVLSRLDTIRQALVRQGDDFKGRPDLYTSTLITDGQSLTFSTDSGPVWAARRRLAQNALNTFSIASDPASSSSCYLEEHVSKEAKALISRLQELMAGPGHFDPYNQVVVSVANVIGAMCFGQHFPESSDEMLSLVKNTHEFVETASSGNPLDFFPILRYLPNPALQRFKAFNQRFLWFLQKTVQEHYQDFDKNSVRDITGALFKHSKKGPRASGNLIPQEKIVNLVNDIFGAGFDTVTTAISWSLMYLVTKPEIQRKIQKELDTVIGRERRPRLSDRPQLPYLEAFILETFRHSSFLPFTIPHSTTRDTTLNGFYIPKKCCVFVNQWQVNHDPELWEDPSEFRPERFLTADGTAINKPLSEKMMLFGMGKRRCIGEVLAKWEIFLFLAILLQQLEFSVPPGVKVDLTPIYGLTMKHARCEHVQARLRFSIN
In short: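 Human CYP1A2 (20nM) demethylated Luciferin-ME at its Km (100uM) in 100mM KPO4. After 10 min compound preincubation, NADPH regeneration ran the reaction 60 min at room temperature. Luciferin was read by luminescence, normalized to 57 uM furafylline.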

[10] = molecular target: Ubiquitin carboxyl-terminal hydrolase 1 (Homo sapiens) (UniProt O94782); test: Inhibitors of USP1/UAF1: Pilot qHTS (AID 504865);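 further: rhodamine fluorescence freed from ubiquitin-rhodamine substrate followed over time; top concentration of the series differs between compounds; on the % scale 0 is the no-effect control and ±100 the full control effect; nearly all actives have a fitted effect of over 35% in size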
Chain of Ubiquitin carboxyl-terminal hydrolase 1 (Homo sapiens) (O94782 whole entry, looked up): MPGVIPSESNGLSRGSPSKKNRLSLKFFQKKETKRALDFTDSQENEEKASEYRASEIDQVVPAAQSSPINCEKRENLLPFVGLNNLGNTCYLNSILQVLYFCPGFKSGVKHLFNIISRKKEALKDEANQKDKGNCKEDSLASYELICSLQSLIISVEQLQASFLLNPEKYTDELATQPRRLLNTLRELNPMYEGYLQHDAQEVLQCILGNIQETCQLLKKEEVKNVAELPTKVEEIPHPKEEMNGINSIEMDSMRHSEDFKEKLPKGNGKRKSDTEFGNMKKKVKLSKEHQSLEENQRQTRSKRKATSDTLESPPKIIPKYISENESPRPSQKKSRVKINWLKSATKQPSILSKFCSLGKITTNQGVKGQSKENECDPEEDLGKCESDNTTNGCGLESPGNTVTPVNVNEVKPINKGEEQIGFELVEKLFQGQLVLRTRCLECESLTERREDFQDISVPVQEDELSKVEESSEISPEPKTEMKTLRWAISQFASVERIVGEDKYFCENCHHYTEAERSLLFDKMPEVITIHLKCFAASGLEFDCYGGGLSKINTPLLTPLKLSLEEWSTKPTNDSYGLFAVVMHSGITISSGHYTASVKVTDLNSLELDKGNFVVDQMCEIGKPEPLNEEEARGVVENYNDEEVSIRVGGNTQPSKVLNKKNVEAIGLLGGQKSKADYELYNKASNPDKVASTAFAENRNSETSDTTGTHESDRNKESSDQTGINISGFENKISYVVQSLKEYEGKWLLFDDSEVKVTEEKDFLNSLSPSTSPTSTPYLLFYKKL
In short: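 Deubiquitinase activity followed as kinetic rhodamine fluorescence release from 150 nM Ub-Rho. 1 nM USP1/UAF1 with compound, after 15 min room-temperature preincubation, in HEPES pH 7.8 buffer containing TCEP, EDTA, BSA and Tween-20.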

[11] = molecular target: Mitogen-activated protein kinase 10 (Mus musculus) (UniProt Q61831); test: JNK3 AlphaScreen Assay (AID 530; active means well fitted curve in either direction with a large enough effect, not every such curve was filed as active;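 further: kinase came from lysate of stimulated human HepG2 cells; signal reports phosphorylation of biotinylated GST-cJun 1-79 at Ser73 with 10 µM ATP; on the % scale 0 is the no-effect control and ±100 the full control effect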)
In short: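 JNK3 came from HepG2 lysates pre-activated with IL-1beta and TNF-alpha and phosphorylated biotinylated GST-cJun (1-79) at 10 uM ATP, pH 7.6, room temperature. Compounds were titrated. AlphaScreen signal used anti-phospho-cJun (Ser73) antibody.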

[12] = AP1 Signaling Pathway (AID 357; active means well fitted curve in either direction with a large enough effect, not every such curve was filed as active;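 further: ME-180 reporter cells stimulated with EGF at its EC50 level; on the % scale 0 is the no-effect control and ±100 the full control effect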)
In short: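 A ratiometric CCF4 readout (405 nm excitation; 460 and 530 nm emission) quantified AP-1-driven beta-lactamase in ME-180 cells after 5 h with compound and EC50 EGF; AC50 values were derived for activators and inhibitors.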

[13] = Primary qHTS for small molecule stabilizers of the endoplasmic reticulum resident proteome: Secreted ER Calcium Modulated Protein (SERCaMP) assay (AID 1508630); further: on the % scale 0 is the no-effect control and ±100 the full control effect
In short: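 GLuc-SERCaMP-expressing SH-SY5Y cells, pretreated 16 h with compound, are challenged with thapsigargin to empty ER calcium stores; after 4 h, coelenterazine is added directly to the medium and luminescence is imaged.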

[14] = molecular target: Pyruvate kinase (Leishmania mexicana) (UniProt Q27686); test: qHTS Validation Assay for Inhibitors of Leishmania Mexicana Pyruvate Kinase (AID 945);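 further: 0% = DMSO only neutral control wells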
Chain of Pyruvate kinase (Leishmania mexicana) (Q27686 2-499 E452W): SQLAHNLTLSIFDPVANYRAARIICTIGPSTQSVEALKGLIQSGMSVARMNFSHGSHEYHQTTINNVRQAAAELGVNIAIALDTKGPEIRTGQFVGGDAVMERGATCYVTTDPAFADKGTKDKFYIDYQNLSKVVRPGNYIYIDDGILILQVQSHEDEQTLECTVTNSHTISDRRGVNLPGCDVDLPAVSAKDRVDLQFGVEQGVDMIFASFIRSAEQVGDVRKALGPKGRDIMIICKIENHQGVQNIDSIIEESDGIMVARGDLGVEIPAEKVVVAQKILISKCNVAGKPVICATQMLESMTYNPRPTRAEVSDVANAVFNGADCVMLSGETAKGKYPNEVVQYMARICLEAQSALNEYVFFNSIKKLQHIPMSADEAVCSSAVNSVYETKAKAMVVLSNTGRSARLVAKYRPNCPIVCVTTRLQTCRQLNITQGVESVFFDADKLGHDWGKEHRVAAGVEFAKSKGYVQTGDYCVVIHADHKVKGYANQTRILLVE
In short: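 Purified LmPYK (E451W mutant, 0.2 nM) was incubated 1 h at room temperature with 0.5 mM PEP and 0.1 mM ADP in 50 mM imidazole pH 7.2, 50 mM KCl, 7 mM MgCl2; ATP formed was read by PKLight luminescence, normalized to DMSO wells.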

[15] = molecular target: Pyruvate kinase PKM (Homo sapiens) (UniProt P14618); test: qHTS Assay for Activators of Human Muscle Pyruvate Kinase (AID 954; active means well fitted curve in the direction sought with a large enough effect, not every such curve was filed as active;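 further: 0% = uninhibited enzyme and -100% = no enzyme or full thiadiazolimine inhibition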)
In short: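 Human PKM2 activity is measured as ATP generation, detected by luciferase-coupled luminescence. The enzyme (0.1 nM) acts on 0.5 mM PEP and 0.1 mM ADP for 1 h at ambient temperature; data are normalized to uninhibited and full-inhibition wells.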

[16] = molecular target: Alpha-galactosidase (Coffea arabica) (UniProt Q42656); test: Counterscreen for Glucocerebrosidase Inhibitors: qHTS Assay for Coffee Bean alpha-Galactosidase at pH 4.5 (AID 957);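 further: plate controls were enzyme alone for no effect and no enzyme for full effect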
Chain of Alpha-galactosidase (Coffea arabica) (Q42656 whole entry, looked up): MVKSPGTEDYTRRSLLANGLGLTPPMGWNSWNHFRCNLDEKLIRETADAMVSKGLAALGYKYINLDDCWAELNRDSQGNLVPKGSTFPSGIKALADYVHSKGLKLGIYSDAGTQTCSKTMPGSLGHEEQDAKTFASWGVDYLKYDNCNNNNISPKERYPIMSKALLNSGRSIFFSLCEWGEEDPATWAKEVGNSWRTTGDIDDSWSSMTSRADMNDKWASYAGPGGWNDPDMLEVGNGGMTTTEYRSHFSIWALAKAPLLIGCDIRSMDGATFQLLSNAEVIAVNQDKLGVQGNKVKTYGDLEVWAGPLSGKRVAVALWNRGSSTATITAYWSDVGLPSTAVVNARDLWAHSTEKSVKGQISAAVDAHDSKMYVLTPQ
In short: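 Green coffee bean enzyme (2 nM final) was incubated with compounds (0.7 nM to 77 uM) and 4-methylumbelliferyl alpha-D-galactopyranoside (80 uM final) in 50 mM citric acid, 0.005% Tween-20, pH 4.5, 20 min at room temperature; AC50 from Hill fits.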

[17] = molecular target: Alpha-galactosidase A (Homo sapiens) (UniProt P06280); test: Counterscreen for Glucocerebrosidase Inhibitors: qHTS Assay for Human alpha-Galactosidase at pH 4.5 (AID 992); further: 0% is about no effect
Chain of Alpha-galactosidase A (Homo sapiens) (P06280 whole entry, looked up): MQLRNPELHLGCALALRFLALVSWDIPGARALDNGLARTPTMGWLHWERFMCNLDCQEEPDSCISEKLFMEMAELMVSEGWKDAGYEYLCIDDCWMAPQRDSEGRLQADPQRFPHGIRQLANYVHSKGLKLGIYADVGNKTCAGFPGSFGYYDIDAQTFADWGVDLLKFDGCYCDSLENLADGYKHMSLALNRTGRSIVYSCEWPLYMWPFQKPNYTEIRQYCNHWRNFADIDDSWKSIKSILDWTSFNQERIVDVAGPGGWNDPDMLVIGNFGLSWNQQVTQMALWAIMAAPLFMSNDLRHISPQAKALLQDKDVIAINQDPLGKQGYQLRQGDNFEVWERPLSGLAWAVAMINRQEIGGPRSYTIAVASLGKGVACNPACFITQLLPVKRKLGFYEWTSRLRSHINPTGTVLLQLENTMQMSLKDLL
In short: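 Quantitative HTS: compounds tested from 0.7 nM up to 77 uM against 2 nM enzyme with 80 uM 4-MU alpha-D-galactopyranoside. The 20 min room-temperature reaction is stopped with 1M NaOH/1M glycine, pH 10.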

[18] = molecular target: alpha-glucosidase (Oryza sativa, rice) (UniProt Q653V4); test: Counterscreen for Glucocerebrosidase Inhibitors: qHTS Assay for Rice alpha-Glucosidase at pH 5.0 (AID 997);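 further: 0% = full activity with enzyme and -100% = basal without enzyme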
In short: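 Rice alpha-glucosidase (4 nM final) with 400 uM 4-methylumbelliferyl-alpha-D-glucopyranoside in citrate buffer pH 5.0, 20 min at room temperature, stopped at pH 10; fluorescence 365/440 nm, compounds 0.7 nM–77 uM, AC50 from Hill fits.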

[19] = molecular target: Alpha-galactosidase (Coffea arabica) (UniProt Q42656); test: Counterscreen for Glucocerebrosidase Inhibitors: qHTS Assay for Coffee Bean alpha-Galactosidase at pH 5.9 (AID 998);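 further: plate controls were uninhibited enzyme for no effect and no-enzyme basal signal for full effect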
In short: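 Green coffee bean enzyme (2 nM final) was incubated with compounds (0.7 nM–77 uM) and 4-methylumbelliferyl alpha-D-galactopyranoside (80 uM) in citrate buffer pH 5.9, 20 min at room temperature. High-pH stop; fluorescence 365/440 nm; AC50 from Hill fits.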

[20] = NFAT Signaling Pathway (AID 444; active means well fitted curve in either direction with a large enough effect, not every such curve was filed as active;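 further: carbachol stimulus at about its EC50 of 1 µM final; on the % scale 0 is the no-effect control and ±100 the full control effect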); details: Jurkat NFAT-bla M1, carbachol, beta-lactamase ratio, 5 h; at 38 µM (top of the series)
In short: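 Jurkat cells carrying an NFAT-driven β-lactamase reporter and co-transfected muscarinic M1 receptor were treated with compound plus carbachol (1 uM final, an EC50 level) for 5 h at 37 °C. CCF4 loading followed for 1 h at RT; 460/530 nm ratio gave %activity.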

[21] = measured here: cell count channel max response
[22] = measured here: lipid channel max response

NC[C@H](CC(=O)O)c1ccc(Cl)cc1
active: Potency [4] 0.794 µM | Potency [5] 2.51 µM
19.1%: max response [6, 22]
12.8%: max response [6, 21]
inactive: Potency [1] > 46 µM | Potency [2] > 46 µM | Potency [3] | activity change, negative = inhibition ([6]; at 57.5 µM (top of the series)) 2.02% | Potency [7] | Potency [8]

CCNC(=O)[C@@H]1O[C@@H](n2cnc3c(N)ncnc32)[C@H](O)[C@H]1O
inactive: Potency [9] | Potency [1] > 46 µM | Potency [2] > 46 µM | Potency [3] | activity change, negative = inhibition ([6]; at 57.5 µM (top of the series)) 0.939% | Potency [10] | Potency [7] | Potency [8]
-12.5%: max response [6, 21]
-10.6%: max response [6, 22]

C[C@@H](N)Cn1ccc2cc(F)c(Cl)cc21
inactive: Potency [1] > 46 µM | Potency [2] > 46 µM | outcome [11] | Potency [3] | Potency [10] | Potency [7] | Potency [8]
active: Potency [9] 0.0501 µM

O[C@H]1CCCC[C@H]1N1CCC(c2ccccc2)CC1
-11.1% and -2.26%: max response [6, 22]
inactive: outcome [12] | Potency [1] > 20.6 µM and > 46 µM | Potency [2] > 20.6 µM and > 46 µM | outcome [11] | Potency [3] | activity change, negative = inhibition ([6]; at 25.7 µM (top of the series)) 0.444% | activity change, negative = inhibition ([6]; at 57.5 µM (top of the series)) 0.117% | Potency [10] | Potency [7] | Potency [8]
-12.1% and 1.1%: max response [6, 21]

Cc1c(C(=O)c2ccc3ccccc3c2)c2cccc3c2n1[C@H](CN1CCOCC1)CO3
inactive: Potency [9] | Potency [1] > 46 µM | Potency [2] > 46 µM | Potency [3] | Potency [7] | Potency [8]

O=C(CCCN1CCC2(CC1)C(=O)N(Cc1cccc(F)c1)CN2c1ccccc1)c1ccc(F)cc1
active: Potency [4] 3.16 µM
inactive: Potency [1] > 46 µM | Potency [2] > 46 µM | Potency [7] | Potency [8]

C(=C/c1ccccc1)/CN1CCN(CCOC(c2ccccc2)c2ccccc2)CC1
active: Potency [9] 20 µM | Potency [4] 5.01 µM
inactive: Potency [1] > 46 µM | Potency [2] > 46 µM | outcome [11] | Potency [7] | Potency [8]

N[C@@H](Cn1ccc(=O)n(Cc2ccc(C(=O)O)cc2)c1=O)C(=O)O
-1.53%: max response [6, 21]
inactive: Potency [9] | Potency [1] > 46 µM | Potency [2] > 46 µM | outcome [11] | activity change, negative = inhibition ([6]; at 57.5 µM (top of the series)) 0.903% | Potency [10] | Potency [7] | Potency [8]
-1.3%: max response [6, 22]

CCOC(=O)c1ncn2c1CN(C)C(=O)c1cc(N=[N+]=[N-])ccc1-2
inactive: Potency [8] | Potency [13]

CCN1C[C@]2(COC)[C@H](O)C[C@H](OC)[C@]34C1C([C@H](OC)[C@H]23)[C@]1(OC(C)=O)C2[C@@H](OC(=O)c3ccccc3)C(O)(C[C@H]24)[C@@H](OC)[C@@H]1O
inactive: Potency [10] | Potency [8] | Potency [13]

Cc1ncc(C[n+]2csc(CCO)c2C)c(=O)[nH]1
inactive: Potency [8] | Potency [13]

CCCCC1(C2CCCC2)Cc2cc(OCCCC(=O)O)c(Cl)c(Cl)c2C1=O (centres undefined)
inactive: Potency [8] | Potency [13]

O=C(Cc1ccc(Cl)c(Cl)c1)N1CCCC[C@H]1CN1CCCC1
active: Potency [4] 7.94 µM and 2.51 µM | Potency [5] 6.31 µM
inactive: outcome [12] | Potency [9] | Potency [1] > 46 µM | Potency [2] > 46 µM | Potency [3] | outcome [14] | outcome [15] | outcome [16] | outcome [17] | outcome [18] | outcome [19] | Potency [7] | Potency [8]

O=C1CC[C@@]2(O)[C@H]3Cc4ccc(O)c5c4C2(CCN3CC2CC2)[C@H]1O5
inactive: Potency [8] | Potency [13]

CC(C)C[C@H]1C(=O)N2CCCC2[C@]2(O)O[C@](NC(=O)[C@@H]3C=C4c5cccc6[nH]cc(c56)CC4N(C)C3)(C(C)C)C(=O)N12 (some centres undefined)
inactive: Potency [8]

CCOC(OCC)P(=O)(O)CCCN
inactive: Potency [1] > 46 µM | Potency [10] | Potency [7] | Potency [8] | Potency [13]

O[C@@H](Cc1ccncc1)C(Cl)(Cl)Cl
inactive: Potency [1] > 46 µM | Potency [2] > 46 µM | outcome [11] | Potency [3] | Potency [10] | Potency [7] | Potency [8]

Cc1ccc2cc3c(ccc4ccccc43)c3c2c1CC3
inactive: Potency [8] | Potency [13]

Oc1ccc2c3c1O[C@H]1c4oc5ccccc5c4C[C@]4(O)[C@H](C2)N(CC2CC2)CC[C@@]314
inactive: outcome [12] | Potency [9] | activity change, negative = inhibition [20] -24.9% | Potency [1] > 46 µM | Potency [2] > 46 µM | outcome [11] | Potency [3] | outcome [14] | outcome [15] | outcome [16] | outcome [17] | outcome [18] | outcome [19] | Potency [7] | Potency [8]
active: Potency [4] 1.26 µM

C/C(=C\[C@@H](N)C(=O)O)CP(=O)(O)O
inactive: Potency [1] > 46 µM | Potency [10] | Potency [7] | Potency [8] | Potency [13]

CC(C)(C)NC[C@@H](O)COc1cccc2[nH]c(C#N)cc12
-17.5%: max response [6, 22]
-20.5%: max response [6, 21]
inactive: Potency [1] > 46 µM | Potency [2] > 46 µM | outcome [11] | activity change, negative = inhibition ([6]; at 57.5 µM (top of the series)) 2.4% | Potency [10] | Potency [7] | Potency [8]

Source: PubChem BioAssay (NCATS)
